In PubChem BioAssay (NCI) one finds growth data, which are given here for twelve compounds.

Holding throughout (test): NCI-60 one-dose screen, 48 h (100 = growth as untreated, 0 = no growth, -100 = all killed)
What all share (conditions): 10 µM unless noted

The subject of test [1] is NCI-H23 lung.
In test [2] the test system is NCI-H226 lung.
Test [3] has as its system NCI-H322M lung.
Test [4] deals with HOP-62 NSCLC.
In test [5] the test system is NCI-H460 lung.
Test [6] concerns HOP-92 NSCLC.
For test [7], the system named is NCI-H522 lung.
The subject of test [8] is A549/ATCC NSCLC.
Test [9] has as its system 786-0 renal.
Test [10] has as its system COLO 205 colon.

About 83,000 compounds went through this panel and 20% of them were active in at least one assay; those are over-represented in the sample as a whole.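 48-hour exposure, single concentration, 96-well plates; percent growth endpoint where 0 means no net growth. Active: below 10.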 A number with no mark means an inactive call. The source made the active and inactive calls.

Regarding `O=C(c1ccccc1)c1c(/C=C/c2ccccc2)nc2ccccc2c1/C=C/c1ccc(Br)cc1`, the growth was 94.5% in test [1]; 95.1% in test [2]; 96.7% in test [3]; 101% in test [4]; 106% in test [5]; 98.3% in test [6]. The growth is 88.2% in test [7], 98.1% in test [8], 99.7% in test [9] and 114% in [10].
`Cc1cc(NCc2cc(Nc3ccnc4cc(Cl)ccc34)ccc2F)nc(N2CCN(C)CC2)n1`: the growth in [1] was 39.3%; in test [2] it was 64.1%; in test [3], 33.8%; in test [4], 6.67% (active); in [5], -45.3% (active); in test [6], 45.4%. Besides, the growth in test [7] was -30.8% (active); in test [8], 23%; in [9] it was -69.7% (active); in test [10], -73.4% (active).
`O=C(CSc1nnc(-c2ccc(NC(=O)c3cccnc3)cc2)o1)N[C@@H](Cc1ccc(O)cc1)C(=O)O`: the growth is 108% in test [1]; 102% in [2]; 99.8% in test [3]; 98% in test [4]; 111% in test [5]; 96.3% in test [6]. Further, the growth is 91% in test [7], 104% in test [8], 99.6% in [9] and 101% in [10].
Regarding `C=CCOC1=CC(=O)c2ccccc2C1=O`, the growth in [1] was 50.6%; in [2], 100%; in test [3], 91.6%; in test [4], 95.6%; in test [5], 105%; in test [6] it was 114%. The growth in [7] was 74%; in test [8] it was 91.4%; in [9], 102%; in test [10] it was 110%.
On to `O=C(Cc1ccc(F)c(F)c1)Nc1cc(C2(C(F)(F)F)CC2)nn1Cc1ccccc1`, for which the growth in [1] is -9.81% (active); in [2], 8.26% (active); in test [3], 13.4%; in [4], -0.0766% (active); in test [5], 0.876% (active); in test [6], -17.7% (active). The growth in test [7] was -24.6% (active); in [8], 9.17% (active); in test [9], 12.1%; in test [10] it was -86.7% (active).
`CN1CCN(C(=O)c2c3c(n4ccccc24)C(=O)c2ncccc2C3=O)CC1`: the growth is 26.8% in [1]; 69.5% in [2]; 47.2% in test [3]; 27.3% in test [4]; 16.4% in test [5]; 85.4% in test [6]. Also, the growth is 51.7% in [7], 51.3% in [8], 56.3% in test [9] and 78.2% in [10].
Regarding `Cc1cccc(-c2nc(N(C)c3ccc4ncsc4c3)c3ccccc3n2)n1`, the growth in test [1] was 78.2%; in [2], 84%; in [3] it was 100%; in test [4] it was 69.7%; in test [5] it was 70.7%; in test [6], 91.8%. Further, the growth in test [7] is 30.4%; in test [8], 48.5%; in test [9] it was 94%; in [10], 57.3%.
`CC1=CN2C(=O)C3C4=C(CCCC4)SC3N=C2CN1c1c(C)cccc1C` (stereo not given): the growth was 91.1% in [1]; 71% in test [2]; 109% in [3]; 82.5% in test [4]; 76.6% in test [5]; 55.2% in test [6]. Also, the growth is 77.4% in test [7], 82.4% in test [8], 75.9% in test [9] and 110% in test [10].
For `CC1=C([Se]CC(OC(=O)[C@@H](CO)NC(=O)OC(C)(C)C)C(=O)NC(C)(C)C)C(=O)c2ccccc2C1=O` (stereo not given in full), the growth was -74.5% (active) in test [1]; -98.5% (active) in test [2]; -73.1% (active) in test [3]; -60.1% (active) in test [4]; -61.7% (active) in [5]; -68.8% (active) in test [6]. Also, the growth is -92.8% (active) in [7], -11.5% (active) in test [8], -100% (active) in test [9] and -100% (active) in test [10].
On to `CCN1C(=O)N(CC)C2Nn3c(s/c(=C4\C(=O)N(C)c5ccccc54)c3=O)=NC21` (stereo not given), for which the growth in test [1] is 44.3%; in [2], 78.9%; in [3], 75%; in test [4], 58.4%; in test [5] it was 22.6%; in test [6], 75.5%. In addition, the growth was 0.903% (active) in [7], 49.3% in test [8], 27.8% in test [9] and 8.23% (active) in [10].
As to `COc1cccc(C(=O)NCCCNc2cc(-c3cn(-c4ccccc4)nc3-c3cccc(OC)c3)ccn2)c1`, the growth was 45.4% in [1]; 54.6% in test [2]; 99.6% in test [3]; 66% in test [4]; 48.8% in test [5]; 45.3% in test [6]. Further, the growth in test [7] was 46.1%; in [8] it was 29.9%; in test [9], 36.6%; in [10] it was 40%.
In the case of `Cn1c(I)c(C#C[Si](C)(C)C)c(=O)n(C(=O)c2ccccc2)c1=O`, the growth in test [1] was 51.7%; in test [2], 79.6%; in test [3], 94.9%; in [4], 59.1%; in [5], 55.4%; in [6], -27.1% (active). The growth in [7] was -66.2% (active); in [8], 80%; in [9] it was -66.6% (active); in test [10] it was -7.64% (active).
